Rows were chosen to be rich in hits. Some 10% of all compounds tested hit in one or more screens of this group.
RORg inh – ROR gamma (mouse) transcription inhibition. P51450. Drosophila S2 Gal4-RORgamma UAS-luciferase reporter, 20 h. Potency, µM (series often up to 53.6 µM), for the others: top-dose activity change, negative = inhibition, actives largely listed as inhibitors. actives 5.4% (n = 310,000). AID 2551; note: % is set by controls: 0 for no effect and ±100 for the full control effect; nearly all actives have a fitted effect of over 60% in size
Target sequence (P51450 whole entry, looked up, the tested form may be a part): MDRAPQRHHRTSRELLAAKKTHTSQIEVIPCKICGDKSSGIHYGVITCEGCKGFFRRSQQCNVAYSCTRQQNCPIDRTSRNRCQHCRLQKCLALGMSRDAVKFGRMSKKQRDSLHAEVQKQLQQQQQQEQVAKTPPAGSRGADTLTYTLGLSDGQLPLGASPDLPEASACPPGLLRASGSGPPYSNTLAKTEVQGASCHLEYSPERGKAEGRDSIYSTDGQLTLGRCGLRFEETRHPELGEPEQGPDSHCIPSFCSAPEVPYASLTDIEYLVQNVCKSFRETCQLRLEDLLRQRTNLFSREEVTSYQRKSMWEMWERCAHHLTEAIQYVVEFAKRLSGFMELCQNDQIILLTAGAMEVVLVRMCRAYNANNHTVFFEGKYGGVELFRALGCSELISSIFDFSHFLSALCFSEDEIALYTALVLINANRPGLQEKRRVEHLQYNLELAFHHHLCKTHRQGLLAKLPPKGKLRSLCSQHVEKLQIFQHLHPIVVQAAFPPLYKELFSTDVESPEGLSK
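Compounds are pin-transferred onto Drosophila Schneider cells expressing a copper-inducible Gal4–ROR gamma transactivation domain fusion. After 1 hr, copper sulfate is added to 700 uM final; luciferase is read 20 hr later.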
SW480 rerep – inducers of DNA re-replication in SW480 colon cancer cells; SW480 DNA re-replication, Hoechst DNA content imaging, 48 h; Potency, µM (series often up to 46.1 µM), for the others: at the top dose re-replication activation, hits mostly activators; actives 1.8% (n = 340,000); AID 624297; note: % of control where 0% means no effect; nearly all actives have a fitted effect of over 55% in size
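DNA re-replication was detected as more nuclei of elevated Hoechst intensity after 48 hr exposure to compound (23 nL pinned per well of 250 cells).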
KB-V1 cytotox – kills drug-selected multidrug resistant KB-V1 cells; actives 3.4% (n = 400,000); Potency, µM (titrated, usually from 46.1 µM), usual class: cytotoxic; AID 1347076; KB-V1 MDR cells viability, CellTiter-Glo, 72 h; note: % is set by controls: 0 for no effect and ±100 for the full control effect; nearly all actives have a fitted effect of over 60% in size
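In this primary screen, KB-V1 cells overexpressing P-gp are incubated with library compounds (lowest to highest concentration) for 72 h at 37 degrees C before a luminescent ATP viability read.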
KB-3-1 cytotox – KB-3-1 parental cell cytotoxicity | actives 1.4% (n = 400,000) | Potency, µM (titrated, usually from 46.1 µM), usual class: cytotoxic | AID 1347075 | KB-3-1 viability, CellTiter-Glo ATP luminescence, 72 h; note: % is set by controls: 0 for no effect and ±100 for the full control effect; nearly all actives have a fitted effect of over 60% in size
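Here the drug-naive KB-3-1 line serves as comparator for MDR sub-line selectivity; cells received compound titrations, 72 h at 37 °C, then CellTiter-Glo readout.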
MCF10A rereplic – induces DNA re-replication in MCF 10a normal breast cells | MCF 10A DNA re-replication, Hoechst nuclear intensity, 48 h | Potency, µM (highest dose often 46.1 µM), inactives show top-dose activity, positive = re-replication, usual class: activators | actives 2.9% (n = 350,000); note: % of control where 0% means no effect; nearly all actives have a fitted effect of over 50% in size
VP16 counter – inhibits Gal4-VP16 luciferase reporter, ROR gamma counter-screen | AID 2546 | actives 3.5% (n = 310,000) | Potency, µM (series often up to 53.6 µM), inactives show at the highest dose activity, negative = inhibition, actives largely listed as inhibitors | Drosophila S2 Gal4-VP16 UAS-luciferase, luminescence, 20 h;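 note: Gal4-VP16 expression switched on by copper sulfate through the metallothionein promoter; % is set by controls: 0 for no effect and ±100 for the full control effect; nearly all actives have a fitted effect of over 50% in size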
Active calls of the source: *; i = inactive; ? = inconclusive; . = no result given; ! = not confirmed by another sample; [ ] = remark or other dose. Calls come from the whole dose curve; as a rule, active = well fitted curve in the direction sought with a large enough effect; inconclusive = small, poorly fitted or top-dose-only effect, or another doubt; inactive = no such curve, though single readings can be large; an effect the other way counts as inactive or inconclusive. Potency is the fitted concentration of half-maximal effect.

SMILES	RORg inh	SW480 rerep	KB-V1 cytotox	KB-3-1 cytotox	MCF10A rereplic	VP16 counter
CC(=O)N[C@@H](C=O)[C@@H](O)[C@H](O)[C@H](O)CO	-8.6%	.	.	.	.	4.8%
Cc1ccccc1NC(=S)NC1CCN(Cc2ccccc2)CC1	17.8µM*	-0.1%	?	i	-0.5%	?
CCOc1ccc(NC(=O)C2CCN(S(C)(=O)=O)CC2)cc1	13.5%[1.91 µM]	?	?	i	0.92µM*	2.0%
COc1cccc(CNC(=O)c2cc3n(n2)CCCN(Cc2ccc(C)cc2)C3=O)c1OC	.	.	i	i	.	.
CS(=O)(=O)N(CC(=O)N1CCCCCC1)c1ccc(Br)cc1	-20.1%	-10.7%	14.6µM*	i	2.8%	3.3%[0.365 µM]
CCCCC[C@@H](C)N1C[C@H](COCc2ccccc2)Oc2cc(N3CC[C@@H](N(C)C)C3)ccc2S1(=O)=O	.	.	16.4µM*	?	.	.
Cc1cc2c(cc1S(=O)(=O)N(C)CC(=O)Nc1cccc(C#N)c1)OCC(=O)N2	.	.	i	i	.	.
CC(=O)N1CCC(N(Cc2ccc(C)o2)C(=O)Nc2ccc(C)cc2)CC1	.	.	i	i	.	.
N[C@@H](Cc1cc(I)c(Oc2ccc(O)c(I)c2)c(I)c1)C(=O)O	?	-7.5%	i	?	20.6µM*!	5.2%
C[n+]1ccnc2cc(Cl)ccc21	.	.	5.8µM*	4.11µM*	.	.
CC(C)c1ccc(C(C)NC(=S)NC2CCCCC2)cc1 (centres undefined)	1.41µM*	5.2%	?	?	?	2.82µM*
Cc1c(Br)c(O)c(Br)c(O)c1/C=N/n1c(-c2ccccc2)n[nH]c1=S	7.5%	20.2%	i	i	-14.1%	2.6%
CCOC(=O)c1ccc(NC(=S)N2CCSC2c2ccc(OC)cc2)cc1 (centres undefined)	?	6.4%	18.4µM*	i	11.2%	?
O=C(COCc1cc(-c2cccs2)on1)NCc1cccc(Cl)c1	.	.	i	i	.	.
Cc1ccsc1/C=N/n1c(-c2ccccc2)n[nH]c1=S	13.6%	3.3%	i	i	13.9%	-9.5%
CC(C)c1ccc(C2CC(c3ccc(Br)cc3)=NN2C(N)=S)cc1 (centres undefined)	1.78µM*	28.1%	?	?	?	5.62µM*
O=C(/C=C/c1ccco1)N(Cc1ccccc1)C1CCS(=O)(=O)C1 (centres undefined)	11.1%	14.6µM*	i	i	0.2%	0.3%
CCC1(CC)Cc2ccccc2-c2nc(CN3CCOCC3)[nH]c(=O)c21	-23.9%	-4.6%	?	i	11.1%	-14.7%
Cc1ccc(C(=O)Nc2ccc3c(c2)N(C)C(=O)c2ccccc2S3)cc1	.	.	?	16.4µM*	.	.
CN1C(=O)/C(=C/c2cccc(Cl)c2)Sc2ccc(C(=O)N3CCOCC3)cc21	38.0%	?	i	i	20.6µM*	-3.0%
CCCCc1nn2c(=O)cc(COC(=O)C3CCCCC3)nc2s1	.	.	i	i	.	.
c1ccc(COc2ccc(-c3sc(Nc4ccccc4)n[n+]3-c3ccccc3)cc2)cc1	-31.4%	.	.	.	.	?
Nc1nc2ccccc2n1CCOc1ccc(Br)cc1	.	-1.8%	i	i	-0.3%	.
CCc1ccccc1N(C)C(=O)Nc1cn(CC(C)C)c(=O)c2ccccc12	.	.	i	i	.	.
COc1ccccc1-c1nnc(NC(=O)c2ccc(S(=O)(=O)N3CCOCC3)cc2)o1	0.708µM*	?	?	?	?	0.631µM*
SMILES	RORg inh	SW480 rerep	KB-V1 cytotox	KB-3-1 cytotox	MCF10A rereplic	VP16 counter
COc1ccc(N(CC(=O)NCc2ccccc2Cl)S(=O)(=O)c2c(C)[nH]c(=O)[nH]c2=O)cc1	.	.	i	i	.	.
O=C(c1ccco1)N(CCCN1CCOCC1)c1nc(-c2ccc(F)cc2)cs1	-26.5%	?	?	i	2.9%	4.5%
COC(=O)C1=CN(CCCN2CCCC2=O)C=C(C(=O)OC)C1c1ccccc1C(F)(F)F	3.5%	18.4µM*	i	i	13µM*	-5.2%
COc1ccc(C(=O)NC(=S)Nc2ccc([N+](=O)[O-])cc2C)cc1OC	15.8µM*	-5.9%	i	i	12.6%	?
OC[C@@H]1O[C@@H](O)[C@H](O)[C@H](O)[C@@H]1O	22.9%	.	.	.	.	-1.7%
NC(N)=N/N=C/c1ccc2cccc(OCc3ccccc3)c2n1	-26.5%	-2.2%[9.22 µM]	i	16.4µM*	?	-21.2%
O=C(c1ccccc1)N(C1=NCCCCS1)c1ccccc1	-11.1%	-6.2%	?	i	13.8%	-6.7%
COc1ccccc1NC(=O)CN1CCN(CC(=O)Nc2ccc3c(c2)OCO3)CC1	-6.6%	-3.0%	?	i	-0.9%	2.0%
Fc1ccc(NC(=S)Nc2cc(-c3ccccc3)[nH]n2)cc1Cl	0.794µM*	-2.8%	?	i	?	1.58µM*
O=C(N/N=C/c1cn[nH]c1-c1ccc(Cl)cc1)c1ccc([N+](=O)[O-])cc1	10µM*	18.2%	i	i	-10.9%	?
Cc1c2cnn(-c3ccccc3)c(=O)c2c(C)n1CCCC(=O)Nc1cccc(F)c1	.	.	i	i	.	.
Cc1cc(C)c(NC(=O)c2cc(CN3CCOCC3)on2)c(C)c1	.	.	i	i	.	.
CCN1CCN(CC(=O)Nc2nc3ccccc3s2)CC1	6.4%	-2.9%	i	i	-3.9%	0.3%
COc1cc(C(=O)Nc2nc(-c3ccc(Cl)cc3)c(C)s2)ccc1OCC(=O)Nc1ccc(F)cc1	?	.	?	13µM*	?	?
Cc1cnc2ncc3sccc3c2c1	31.3%	5.5%	i	i	-8.6%	-3.3%
COc1ccc(C(=O)N[C@H](C(=O)NCCCn2nc(C)cc2C)C(C)C)cc1	.	1.0%	14.6µM*	i	0.9%	.
CC(=O)O[C@]1(C(C)=O)CC[C@H]2[C@@H]3C=CC4=CC(=O)C=C[C@]4(C)[C@H]3CC[C@@]21C	26.1%	1.1%	13µM*	?	?	-1.7%
COc1cccc(NC(=S)N(CCN(C)C)C(C)c2ccco2)c1 (centres undefined)	?	.	?	i	-3.5%	-24.7%
NC(=O)c1nsc(C(=O)N(c2ccccc2F)C(C(=O)NCc2ccc(F)cc2)c2ccc(O)cc2)c1N (centres undefined)	13.9%	?	i	?	23.1µM*	-12.2%
S=C(Nc1ccccc1)NC1CCN(Cc2ccccc2)CC1	6.7%	-5.1%	?	i	1.8%	-15.2%

High-throughput results deposited in PubChem by National Center for Advancing Translational Sciences (NCATS).
